Measurements published in PubChem BioAssay (NCATS).
Values joined by “and” are separate entries in the source; they are usually repeats but may differ in a detail not shown here. Equal values may be shown once. Inconclusive results are not listed. Active and inactive are the calls of the source. Unless noted, calls follow the shape of the dose curve; as a rule, active = well fitted curve in the direction sought with a large enough effect; inconclusive = small, poorly fitted or top-dose-only effect, or another doubt; inactive = no such curve, though single readings can be large; an effect the other way counts as inactive or inconclusive.

How the values were obtained:
[1] = qHTS for compounds that reverse cellular toxicity of Amyloid beta (A-beta) peptide in yeast: LOPAC Validation Assay (AID 720559); conditions: yeast expressing A-beta; Potency: rescue of growth toxicity; series mostly up to 46.1 µM;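 also: plate controls were DMSO for no effect and equimolar ferric chloride plus clioquinol rescue for full effect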
Summary of the method: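 Yeast expressing toxic A-beta grown with pinned compounds at 30 C for 48 hr. Growth measured as absorbance at 600 nm; data normalized to DMSO and to an equimolar FeCl3/clioquinol mixture as positive control.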

[2] = qHTS for Activators of Parkin Expression: LOPAC Validation Assay (NLuc Reporter) (AID 720572; also: potency is read from the fitted curve at half-maximal effect); conditions: Parkin promoter NanoLuc reporter cells, luminescence; series mostly up to 46.1 µM
Summary of the method: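 Neuronal cells with a Parkin promoter-driven FLuc/NLuc coincidence reporter were treated 24 h at 37 C in 7-point dose response (LOPAC). NLuc luminescence read after FLuc; signals normalized to DMSO and positive control (100%).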

[3] = qHTS for Activators of Parkin Expression: LOPAC Validation Assay (FLuc Reporter) (AID 720573; also: potency is read from the fitted curve at half-maximal effect); conditions: Cell line, PRKN promoter firefly luciferase reporter; series mostly up to 46.1 µM
Summary of the method: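 Neuronal cell line stably expressing FLuc/NLuc coincidence reporter under the Parkin promoter, 1,500 cells/well, dosed 24 h after seeding in 7-point series for 24 h at 37 C. FLuc luminescence read; normalized to DMSO and positive control (100%).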

[4] = molecular target: T1, Hexokinase-4 (Homo sapiens) + Glucokinase regulatory protein (Homo sapiens) (UniProt P35557+Q14397); experiment: qHTS assay for inhibitors of recombinant human GCK-GKRP interaction: Diaphorase-coupled assay (AID 743205); conditions: G6PDH/diaphorase resorufin fluorescence; series mostly up to 57.5 µM
Summary of the method: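 Compounds pre-incubated 20 min with substrate, then 10 nM GST-GCK with 10 nM FLAG-GKRP added. GCK activity coupled via G6PDH and diaphorase to resorufin (5 mM glucose, 0.4 mM ATP, 0.15 mM NADP+, pH 7.6), read kinetically over 30 minutes at Ex 525/Em 590 nm.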

[5] = molecular target: T1, Hexokinase-4 (Homo sapiens) + Glucokinase regulatory protein (Homo sapiens); experiment: qHTS assay for inhibitors of recombinant human GCK-GKRP interaction: ADP-Glo assay (AID 743206); conditions: ADP-Glo luminescence, 60 min; series mostly up to 76.9 µM;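 also: plate controls were DMSO plus enzyme for no effect and no enzyme for full effect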
Summary of the method: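 GST-GCK and FLAG-GKRP (15 nM each in the dispensed mix, with 2 uM S6P) react with 0.4 mM ATP and 5 mM glucose (final) in Hepes pH 7.6 for 60 min at room temperature. ADP is measured by ADP-Glo luminescence.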

[6] = molecular target: T1, Hexokinase-4 (Homo sapiens) + Glucokinase regulatory protein (Homo sapiens); experiment: qHTS assay for inhibitors of recombinant human GCK-GKRP interaction: HTRF assay (AID 743207); conditions: recombinant GCK-GKRP HTRF binding, 60 min, with sorbitol-6-phosphate; series mostly up to 57.5 µM; also: potency is read from the fitted curve at half-maximal effect
Summary of the method: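 HTRF binding of 5 nM GST-GCK and 5 nM FLAG-GKRP with 2 uM S6P in pH 7.1 Hepes buffer (MgCl2, KCl, DTT, Tween 20, BSA). Anti-FLAG XL665 and anti-GST donor added, 60 min at room temperature; 665/615 nm read, normalized to with- and without-GCK controls.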

[7] = qHTS Assay for Identifying Gametocytocidal Compounds (AID 743244); also: potency is read from the fitted curve at half-maximal effect;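 as to max response: % is scaled to controls: 0 for no effect and ±100 for the full control effect; actives lower the fluorescent signal which means gametocytes are killed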; conditions: P. falciparum 3D7 stage III-V gametocytes, alamarBlue, 72 h; max response: active compounds read low
Summary of the method: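 Stage III-V P. falciparum 3D7 gametocytes, 20,000 per well, were exposed to compounds for 72 h at 37C, 5% CO2. AlamarBlue was then added for 24 h and viability was read as fluorescence at Ex 525/Em 598 nm.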

[8] = qHTS assay for small molecule agonists of the antioxidant response element (ARE) signaling pathway measured by Nrf2-dependant transcriptional activity (AID 720636; active = well fitted curve in the direction sought with a large enough effect in the repeat runs; an effect the other way counts as inactive or inconclusive; also: % of control where 0% means no effect); conditions: ARE-luc HepG2, Nrf2 luciferase reporter, 16 h; series mostly up to 92.4 µM
Summary of the method: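 Quantitative HTS format in HepG2 cells stably expressing an ARE-luciferase reporter; 16 hr compound treatment at 37 C, luciferase signal detected with ONE-Glo.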

[9] = qHTS assay for small molecule agonists of the antioxidant response element (ARE) signaling pathway measured by Nrf2-dependant transcriptional activity - cell viability counter screen (AID 720653; active = well fitted curve in the direction sought with a large enough effect in the repeat runs; an effect the other way counts as inactive or inconclusive; also: % is scaled to controls: 0 for no effect and ±100 for the full control effect); conditions: ARE-bla HepG2 viability, CellTiter-Glo ATP luminescence, 16 h; max response: active compounds read low
Summary of the method: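 ARE-bla HepG2 cells treated with compounds for 16 h at 37C; this counter screen measures viability as intracellular ATP by CellTiter-Glo luminescence after 30 min at room temperature.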

T1 sequence (P35557 whole entry, looked up): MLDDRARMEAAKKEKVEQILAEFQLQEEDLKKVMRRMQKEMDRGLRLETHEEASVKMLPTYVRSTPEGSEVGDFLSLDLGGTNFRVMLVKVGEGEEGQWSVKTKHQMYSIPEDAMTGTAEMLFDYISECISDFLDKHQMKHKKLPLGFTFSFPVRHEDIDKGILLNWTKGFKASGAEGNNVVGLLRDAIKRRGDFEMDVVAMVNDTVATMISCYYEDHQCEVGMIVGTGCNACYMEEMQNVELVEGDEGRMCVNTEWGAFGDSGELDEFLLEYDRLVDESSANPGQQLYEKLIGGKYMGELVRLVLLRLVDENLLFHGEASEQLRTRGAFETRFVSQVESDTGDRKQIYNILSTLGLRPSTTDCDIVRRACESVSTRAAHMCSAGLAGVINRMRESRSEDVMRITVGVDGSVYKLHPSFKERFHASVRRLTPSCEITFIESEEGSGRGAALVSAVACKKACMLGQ
T1 sequence (Q14397 whole entry, looked up): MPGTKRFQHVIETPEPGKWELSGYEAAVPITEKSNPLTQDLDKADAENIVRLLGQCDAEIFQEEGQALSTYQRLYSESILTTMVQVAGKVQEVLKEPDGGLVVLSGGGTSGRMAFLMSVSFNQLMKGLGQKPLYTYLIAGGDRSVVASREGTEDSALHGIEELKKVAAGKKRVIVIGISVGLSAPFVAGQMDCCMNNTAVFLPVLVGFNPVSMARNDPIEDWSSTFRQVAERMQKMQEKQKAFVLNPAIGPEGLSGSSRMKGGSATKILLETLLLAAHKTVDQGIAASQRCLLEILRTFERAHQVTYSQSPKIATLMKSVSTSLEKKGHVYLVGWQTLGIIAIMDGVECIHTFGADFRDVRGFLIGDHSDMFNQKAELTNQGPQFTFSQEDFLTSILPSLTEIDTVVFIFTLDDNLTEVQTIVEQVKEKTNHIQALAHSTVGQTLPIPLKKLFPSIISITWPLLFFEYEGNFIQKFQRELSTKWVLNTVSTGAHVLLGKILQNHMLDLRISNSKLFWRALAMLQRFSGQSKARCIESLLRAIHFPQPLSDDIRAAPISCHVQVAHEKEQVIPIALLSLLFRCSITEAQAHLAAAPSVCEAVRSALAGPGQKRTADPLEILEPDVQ

CCCCCCCCCCCCCCCCCC(=O)NCC(COP(=O)([O-])OCC[N+](C)(C)C)OCC (configuration not stated)
inactive: Potency [1] | Potency [2] | Potency [3] | outcome [4] | Potency [5] | Potency [6] | max response [7] 4.32%

CC(C)NCC(O)COc1cccc2ccccc12 (configuration not stated)
inactive: Potency [1] | Potency [2] | Potency [3] | Potency [8] | max response [9] -11.2% and -5.42% | outcome [4] | Potency [5] | Potency [6]

OCC1O[C@H]([S-])[C@H](O)[C@@H](O)[C@@H]1O.[Au+] (some centres not stated)
active: Potency [2] 16.4 µM | Potency [6] 15.8 µM | Potency [7] 2.82 µM
inactive: Potency [1] | Potency [3] | outcome [4] | Potency [5]

O=c1[nH]c2cc(C(F)(F)F)ccc2n1-c1cc(C(F)(F)F)ccc1O
inactive: Potency [1] | Potency [2] | Potency [3] | outcome [4] | Potency [5]

Cc1cc(NC(=O)Nc2ccc3c(ccn3C)c2)sn1
active: Potency [3] 5.8 µM
inactive: Potency [1] | Potency [2] | outcome [4] | Potency [5] | Potency [6] | max response [7] 24.1%

C[N+](C)(C)CC(=O)[O-]
inactive: Potency [1] | Potency [2] | Potency [3] | outcome [4] | Potency [5] | Potency [6]

O=C(/C=C/c1ccc(O)cc1)c1ccc(O)cc1O
inactive: Potency [1] | Potency [2] | Potency [3] | outcome [4] | Potency [5] | Potency [6]

CC(C)(C)c1ccc(S(=O)(=O)/C=C/C#N)cc1
inactive: Potency [1] | Potency [2] | Potency [3] | outcome [4] | Potency [5] | Potency [6]

Oc1ccc(C2CNCc3sccc32)cc1O (configuration not stated)
inactive: Potency [1] | Potency [2] | Potency [3] | outcome [4] | Potency [5] | Potency [6]

O=C(O)c1cc([N+](=O)[O-])ccc1NCCCc1ccccc1
inactive: Potency [1] | Potency [2] | Potency [3] | outcome [4] | Potency [5] | Potency [6] | max response [7] 5.5%

CC(C)Cc1ccc([C@H](C)C(=O)O)cc1
inactive: Potency [1] | Potency [2] | Potency [3] | outcome [4] | Potency [5] | Potency [6] | max response [7] -6.28% and 20.5%

Clc1ccc(N2CCN(Cc3c[nH]c4ncccc34)CC2)cc1
inactive: Potency [1] | Potency [2] | Potency [3] | outcome [4] | Potency [5]

CC(C)ON([C@@H](C(=O)NO)C(C)C)S(=O)(=O)c1ccc(-c2ccccc2)cc1
inactive: Potency [1] | Potency [2] | Potency [3] | outcome [4] | Potency [5]
